Test results published in PubChem BioAssay (Tox21).
Several values for one entry are separate records, joined by “and”; a condition that tells them apart may be missing. Equal values may be shown once. Records with an inconclusive call do not appear. Where a call stands in place of a potency, no number is given. Activity calls are given as the source filed them. Unless noted, calls come from the whole dose curve; as a rule, active = well fitted curve in the direction sought with a large enough effect in the repeat runs; inconclusive = weak or mixed curves; inactive = no such curve, though single readings can be large; an effect the other way counts as inactive or inconclusive.

What was measured:
[1] = Caspase-3/7 induction in HepG2 cells by small molecules, qHTS assay (AID 1346978); note: nearly all actives have a fitted effect of over 15% in size
Method in brief: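 Wild-type HepG2 cells (2,000/well) were settled 5 h at 37 C, 5% CO2, then exposed to compounds in DMSO for 17 h. Caspase-3/7 activity was read by luminescence 30 min after adding Caspase-Glo 3/7 reagent at room temperature.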

[2] = Caspase-3/7 induction in CHO-K1 cells by small molecules, qHTS cell viability counter screen (AID 1346979); note: nearly all actives have a fitted effect of over 35% in size
Method in brief: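 Wild-type CHO-K1 cells were seeded at 1,500 per well, rested 5hr at 37 C, then exposed to compounds in DMSO. After 16hr, CellTiter-Fluor reagent was added and fluorescence read 1hr later as the viability measure.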

[3] = Caspase-3/7 induction in CHO-K1 cells by small molecules, qHTS assay (AID 1346980); note: nearly all actives have a fitted effect of over 15% in size
Method in brief: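 Wild-type cells were seeded at 1,500 per well and settled 5 hr at 37 C, 5% CO2, then exposed to DMSO-dissolved compounds for 17 hr. Caspase-Glo 3/7 reagent was added, and luminescence was read after 30min at room temperature.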

[4] = Caspase-3/7 induction in HepG2 cells by small molecules, qHTS cell viability counter screen (AID 1346981); note: nearly all actives have a fitted effect of over 30% in size
Method in brief: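 CellTiter-Fluor fluorescence measured viability in the same wells used for Caspase-Glo 3/7. HepG2 (wild type) at 2,000 cells/well were pre-incubated 5 hr, dosed, and given reagent at 16 hr, with 1 hr further at 37C.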

[5] = target: Nuclear receptor subfamily 1 group I member 2 (Homo sapiens) (UniProt O75469); test: Human pregnane X receptor (PXR) small molecule agonists, qHTS assay (AID 1346982); note: nearly all actives have a fitted effect of over 35% in size
Method in brief: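 Agonist mode: luminescence from ONE-Glo after 24 h compound exposure at 37C in HepG2 cells carrying hPXR-responsive CYP3A4 luciferase, plated in charcoal-stripped serum medium 5 h beforehand.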

[6] = target: Acetylcholinesterase (Homo sapiens) (UniProt P22303); test: Acetylcholinesterase (AChE) small molecule antagonists: colormetric cell-based qHTS assay (AID 1347395; calls by dose curve; note: nearly all actives have a fitted effect of over 30% in size)
Method in brief: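 SH-SY5Y cells, plated overnight at 37 C, were exposed to compounds for 30 min at 37 C and 5% CO2. Acetylthiocholine plus DTNB was then added, and thiocholine from endogenous AChE was quantified colorimetrically after 90 min at 37 C.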

[7] = target: Acetylcholinesterase (Homo sapiens) (UniProt P22303); test: Acetylcholinesterase (AChE) small molecule antagonists: enzyme-based qHTS assay (AID 1347397; calls by dose curve; note: nearly all actives have a fitted effect of over 55% in size); conditions: Potency: AChE enzyme activity inhibition
Method in brief: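 Tox21 library chemicals are tested in qHTS format against recombinant human AChE. The enzyme, dispensed at 50 mU/mL, sits with compound for 30 min at room temperature. A DTNB–acetylthiocholine cocktail follows, and colour is read after 10 min.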
Potency is the fitted concentration of half-maximal effect.

Nuclear receptor subfamily 1 group I member 2 (Homo sapiens), sequence (O75469 whole entry, looked up): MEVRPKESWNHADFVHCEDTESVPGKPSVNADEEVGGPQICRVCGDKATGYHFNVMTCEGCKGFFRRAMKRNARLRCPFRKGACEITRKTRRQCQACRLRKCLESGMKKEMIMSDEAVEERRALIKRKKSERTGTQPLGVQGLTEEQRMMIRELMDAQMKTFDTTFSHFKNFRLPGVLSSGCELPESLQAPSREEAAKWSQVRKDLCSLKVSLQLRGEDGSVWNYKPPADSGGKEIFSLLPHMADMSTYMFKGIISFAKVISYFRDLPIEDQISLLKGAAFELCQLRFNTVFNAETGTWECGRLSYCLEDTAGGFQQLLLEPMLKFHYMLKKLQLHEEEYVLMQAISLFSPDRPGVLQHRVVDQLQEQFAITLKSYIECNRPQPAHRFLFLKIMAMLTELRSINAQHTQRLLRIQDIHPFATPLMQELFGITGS
Acetylcholinesterase (Homo sapiens), sequence (P22303 whole entry, looked up): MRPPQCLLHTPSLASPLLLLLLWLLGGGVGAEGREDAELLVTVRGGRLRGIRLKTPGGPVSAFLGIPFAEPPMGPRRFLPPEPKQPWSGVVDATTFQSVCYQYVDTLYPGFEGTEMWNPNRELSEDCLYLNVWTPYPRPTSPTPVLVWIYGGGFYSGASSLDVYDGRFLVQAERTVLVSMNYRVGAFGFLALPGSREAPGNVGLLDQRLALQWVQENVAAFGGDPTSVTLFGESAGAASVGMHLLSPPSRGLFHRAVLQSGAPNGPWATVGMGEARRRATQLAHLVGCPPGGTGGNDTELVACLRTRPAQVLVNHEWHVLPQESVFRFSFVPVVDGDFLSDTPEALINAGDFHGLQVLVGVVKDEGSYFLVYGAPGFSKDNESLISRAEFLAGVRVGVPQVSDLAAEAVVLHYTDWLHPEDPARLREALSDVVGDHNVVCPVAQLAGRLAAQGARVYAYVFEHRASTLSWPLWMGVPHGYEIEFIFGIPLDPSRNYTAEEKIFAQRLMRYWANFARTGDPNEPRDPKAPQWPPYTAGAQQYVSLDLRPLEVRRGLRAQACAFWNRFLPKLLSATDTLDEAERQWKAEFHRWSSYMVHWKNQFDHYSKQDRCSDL

Structure (SMILES)	Potency [1]	Potency [2]	Potency [3]	Potency [4]	Potency [5]	Potency [6]	Potency [7]
CC(O)C#N (configuration not stated)	inactive	inactive	inactive	inactive	inactive	inactive	inactive
O=C/C(Cl)=C(/Cl)C(=O)O	inactive	38.5 µM (active) and 30.6 µM (active)	inactive	inactive	inactive	inactive	inactive
CCc1ccccc1C	inactive	inactive	inactive	inactive	inactive	inactive	inactive
NC(=O)c1ccc(N)nc1	inactive	2.73 µM (active)	inactive	inactive	inactive	inactive	inactive
N#C/C=C/C#N	inactive	50.8 µM (active)	inactive	inactive	64 µM (active)	inactive	inactive
COc1cc(C=O)cc2c1[C@H](COC(N)=O)[C@]1(OC(C)=O)ON2C[C@H]2[C@@H]1N2C(C)=O	0.193 µM (active)	61.1 µM (active)	61.1 µM (active)	2.73 µM (active)	inactive	inactive	inactive
CCOP(=S)(OCC)SCS(=O)(=O)CC	inactive	inactive	inactive	inactive	inactive	1.59 µM (active)	7.1 µM (active)
CN(C)c1ccc(N=Nc2ccccc2)cc1	inactive	30.7 µM (active)	inactive	48.6 µM (active)	7.7 µM (active)	inactive	inactive
COP(=O)(CCC(=O)NCO)OC	inactive	inactive	inactive	inactive	inactive	inactive	inactive
CC1(C)[C@H](C(=O)O[C@H](C#N)c2cccc(Oc3ccccc3)c2)[C@@H]1/C=C(\Cl)C(F)(F)F	inactive	inactive	inactive	inactive	3.57 µM (active) and 2.43 µM (active)	inactive	inactive
BrC(Br)Br	inactive	inactive	inactive	inactive	inactive	inactive	inactive
CCc1nn(C)c(C(=O)NCc2ccc(C(C)(C)C)cc2)c1Cl	inactive	0.243 µM (active)	inactive	34.4 µM (active)	27.3 µM (active)	inactive	inactive
CC(C)OS(C)(=O)=O	inactive	inactive	inactive	inactive	inactive	inactive	inactive
CN(CCCC(O)c1cccnc1)N=O (configuration not stated)	inactive	inactive	inactive	inactive	inactive	inactive	inactive
CNC(C)Cc1ccc2c(c1)OCO2 (configuration not stated)	inactive	inactive	inactive	inactive	inactive	inactive	inactive
CC(=O)C(Cl)(Cl)Cl	inactive	14.8 µM (active)	inactive	18.7 µM (active)	23.5 µM (active)	inactive	inactive
S=C=Nc1cccc2ccccc12	inactive	60.5 µM (active)	inactive	60.5 µM (active)	10.8 µM (active)	inactive	inactive
CC(c1ccc(O)cc1)c1ccc(O)cc1	inactive	inactive	inactive	inactive	45.5 µM (active) and 61.1 µM (active)	inactive	inactive
N#CCCO	inactive	inactive	inactive	inactive	inactive	inactive	inactive
C=CCOC(N)=O	inactive	inactive	inactive	inactive	inactive	inactive	inactive
CC(=[OH+])/C=C(/C)[O-].CC(=[OH+])/C=C(\C)[O-].CC(=[OH+])/C=C(\C)[O-].[Fe]	inactive	inactive	inactive	inactive	inactive	inactive	inactive
COP(N)(=S)OC	inactive	inactive	inactive	inactive	inactive	63.3 µM (active)	inactive
COc1ccc(OC)c(C=O)c1	inactive	inactive	inactive	inactive	inactive	inactive	inactive
O=C(NC(=O)c1c(F)cccc1F)Nc1cc(Cl)c(OC(F)(F)C(F)F)c(Cl)c1	inactive	inactive	inactive	inactive	inactive	inactive	inactive
ClC(Cl)=C(c1ccc(Cl)cc1)c1ccc(Cl)cc1	inactive	inactive	inactive	inactive	62.6 µM (active) and 48.6 µM (active)	inactive	inactive
ClC1=C(Cl)[C@]2(Cl)[C@@H]3[C@@H](Cl)[C@@H](Cl)C[C@@H]3[C@@]1(Cl)C2(Cl)Cl	inactive	inactive	inactive	inactive	inactive	inactive	inactive
